CYP2C19 act = increases human CYP2C19 enzyme activity; P33261; activation factor at 5 µM; 96,000 tested, under 10 active; recombinant CYP2C19, luciferin-H EGE luminescence; active compounds read high; 0 = fully inhibited enzyme, 1 = untreated enzyme;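 active = activation factor of at least 2 at 5 µM in the primary screen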;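 note: 0 = wells with 2.5 mM tranylcypromine and 1 = vehicle-only wells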
Target sequence (P33261 whole entry, looked up): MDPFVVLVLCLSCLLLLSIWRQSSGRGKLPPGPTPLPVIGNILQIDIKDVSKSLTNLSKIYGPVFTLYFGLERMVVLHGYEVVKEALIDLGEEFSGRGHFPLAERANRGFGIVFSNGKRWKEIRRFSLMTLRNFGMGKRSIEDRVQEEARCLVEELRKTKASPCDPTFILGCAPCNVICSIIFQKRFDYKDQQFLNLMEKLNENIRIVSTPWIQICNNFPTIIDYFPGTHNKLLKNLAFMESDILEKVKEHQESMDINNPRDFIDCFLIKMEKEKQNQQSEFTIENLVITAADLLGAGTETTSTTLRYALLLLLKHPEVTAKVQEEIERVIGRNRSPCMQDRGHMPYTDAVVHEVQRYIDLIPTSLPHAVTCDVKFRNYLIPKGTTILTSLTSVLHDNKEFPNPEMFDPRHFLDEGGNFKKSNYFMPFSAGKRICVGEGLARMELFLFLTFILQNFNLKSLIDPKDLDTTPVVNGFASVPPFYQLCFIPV
D1 mod = D1 dopamine receptor (human) allosteric modulation; P21728; HEK293 D1, CRE-luciferase, dopamine EC30 potentiation; actives deviate in either direction; B-score at 10 µM; 5.9% of 58,000 active;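 active = luminescence count or its row- and column-corrected plate score outside the 99.7% band of the plate's sample wells, on either side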
DAT uptake mod = human DAT dopamine uptake with cocaine, either direction; B-score at 10 µM; Q01959; 1.3% of 110,000 active; AID 449768; LLC-PK1 hDAT cells, [14C]-dopamine uptake with cocaine IC80; actives deviate in either direction;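 active = Z score or B-score, a plate-position-corrected score, falls beyond the plate's 99.7% confidence bounds, in either direction; inactive = both scores lie inside the 99.7% bounds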;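 note: scored against the spread of the other compound wells on the same plate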
CYP2C19 inh = human CYP2C19 inhibition; 21% of 96,000 active; inhibition, % at 5 µM; P33261; CYP2C19 Supersomes, luciferin-H EGE luminescence, 30 min; AID 778;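 active = CYP2C19 inhibition above a set limit at 5 µM in the primary screen, cut at about 50% in these data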;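 note: plate controls were negative control wells for no effect and 2.5 mM tranylcypromine positive control for full effect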
CYP2C9 inhib = blocks human cytochrome P450 2C9; CYP2C9 Supersomes, luciferin-H conversion, luminescence; inhibition, % at 5 µM; 20% of 96,000 active;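 active = blocking of liver enzyme CYP2C9 beyond about 50% at 5 µM, limit read from the data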
CYP2C9 act = CYP2C9 (human) activation | recombinant CYP2C9, luciferin-H conversion, luminescence; active compounds read high; factor 1 = untreated enzyme, 0 = blocked | P11712 | 1.4% of 96,000 active | activation factor at 5 µM | AID 1024;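 active = activation factor of 2 or more for CYP2C9 at a 5 µM dose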;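 note: 0 = sulfaphenazole-blocked wells and 1 = vehicle-only wells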
* hit, by the source's call; ! = not active in a repeat. Sampled rows, rich in hits. Any-hit rate of the full collection: about 28%.

Cc1cccc(NC(=O)Cn2cnc3sc(C)c(S(=O)(=O)N4CCC(C)CC4)c3c2=O)n1 was read as D1 mod -0.24 and DAT uptake mod 0.33.
Screening CCCC(=O)Nc1nc(-c2ccc(OC)cc2)cs1 returned CYP2C19 act 0.4, DAT uptake mod 1.3, CYP2C19 inh 64*, CYP2C9 inhib 96* and CYP2C9 act 0.
`Cc1ccc(-c2nc(NC(=O)CSc3nnc4scc(-c5ccccc5)n34)ns2)cc1` gave D1 mod -2 and DAT uptake mod 2.6*.
Screening NS(=O)(=O)c1cccnc1Nc1cccc(C(F)(F)F)c1 returned CYP2C19 act 0.7, DAT uptake mod -1.5, CYP2C19 inh 34, CYP2C9 inhib 78* and CYP2C9 act 0.2.
Screening COc1cccc(N2C(=O)CC(N3CCC(C(N)=O)(N4CCCCC4)CC3)C2=O)c1 (stereo not given) returned D1 mod -0.12 and DAT uptake mod 1.9.
`COC(=O)C(C)N(C(=O)c1cccc(Cl)c1)c1c(C)cccc1C` (stereo not given) gave CYP2C19 act 0.3, DAT uptake mod -0.4, CYP2C19 inh 72*, CYP2C9 inhib 62* and CYP2C9 act 0.4.
For O=C(Nc1ccc(C(F)(F)F)cc1)C1CCCN1S(=O)(=O)c1cccc2cccnc12 (stereo not given) the results were CYP2C19 act 0.7, D1 mod 1, DAT uptake mod 1.1, CYP2C19 inh 29, CYP2C9 inhib 57* and CYP2C9 act 0.4.
O=C(OC1CCOC1=O)c1cc(-c2ccc(Br)cc2)nc2ccccc12 (stereo not given) was read as CYP2C19 act 1, DAT uptake mod -0.089, CYP2C19 inh 0, CYP2C9 inhib 52* and CYP2C9 act 0.5.
`c1ccc(-c2nnc(C3CC(c4ccncc4)=NO3)o2)cc1` (stereo not given) gave DAT uptake mod -0.057.
O=C(Nc1cc(S(=O)(=O)N2CCOCC2)ccc1Cl)C(=O)c1c(-c2ccccc2)cc2ccccn12 was read as CYP2C19 act 0.5, DAT uptake mod 1.3, CYP2C19 inh 45, CYP2C9 inhib 70* and CYP2C9 act 0.3.
O=S(=O)(c1ccc(Oc2ncnc3scc(-c4ccccc4)c23)cc1)N1CCOCC1 was read as CYP2C19 act 0.3, DAT uptake mod 1.2, CYP2C19 inh 72*, CYP2C9 inhib 73* and CYP2C9 act 0.3.
Screening COc1ccc(Cl)cc1N1C(=O)C2CCCN2C1c1ccc(F)cc1 (stereo not given) returned CYP2C19 act 0.5, D1 mod -0.79, DAT uptake mod -1.2, CYP2C19 inh 49, CYP2C9 inhib -98 and CYP2C9 act 2*.
COc1ccccc1CNC(=O)c1cc2sccc2n1C was read as CYP2C19 act 0.7, D1 mod -1.1, DAT uptake mod -0.097, CYP2C19 inh 28, CYP2C9 inhib -5 and CYP2C9 act 1.
`CC(C)Cc1cc(C(=O)N2CCN(C(c3ccccc3)c3ccccc3)CC2)no1` gave CYP2C19 act 0.8, DAT uptake mod 2.4, CYP2C19 inh 21, CYP2C9 inhib 79* and CYP2C9 act 0.2.
For COc1ccccc1-c1nnc(SCC(=O)O)n1C the results were CYP2C19 act 0.9, D1 mod 0.69, DAT uptake mod 0.34, CYP2C19 inh 6, CYP2C9 inhib -10 and CYP2C9 act 1.1.
`CCC(C)(C(=O)Nc1ccc2c(c1)OCCO2)N(C(C)=O)c1ccc(C(N)=O)cc1` (stereo not given) gave CYP2C19 act 0.9, D1 mod -0.13, DAT uptake mod -2.8*, CYP2C19 inh 10, CYP2C9 inhib 19 and CYP2C9 act 0.8.
`O=C(CSc1nnc(SCc2ccc(Cl)cc2)s1)N1CCN(C(=O)c2ccco2)CC1` gave CYP2C19 act 0.9, D1 mod -0.071, DAT uptake mod -0.37, CYP2C19 inh 6, CYP2C9 inhib 55* and CYP2C9 act 0.4.
Screening CCCCCC/C(=N/O)c1ccccn1 returned CYP2C19 act 0.8, D1 mod 2, DAT uptake mod 0.0075, CYP2C19 inh 20, CYP2C9 inhib 28 and CYP2C9 act 0.7.
`CCOC(=O)N1CCN(CC(=O)Nc2ccc(C)cc2)CC1` gave CYP2C19 act 1, D1 mod 0.18, DAT uptake mod 0.44, CYP2C19 inh 1, CYP2C9 inhib -64 and CYP2C9 act 1.6.
Screening CC1Cc2ccccc2N1C(=O)COC(=O)Cn1nnc(-c2ccccc2)n1 (stereo not given) returned CYP2C19 act 0.4, D1 mod -1.2, DAT uptake mod -0.52, CYP2C19 inh 65*, CYP2C9 inhib 88* and CYP2C9 act 0.1.
`COc1cccc(C(=O)Nc2cccnc2)c1` gave CYP2C19 act 0.7, CYP2C19 inh 26, CYP2C9 inhib 14 and CYP2C9 act 0.9.
`COc1ccc(OC)c(NC(=O)CSc2nnc(CNC(=O)COc3ccc(Cl)cc3)o2)c1` gave CYP2C19 act 0.4, D1 mod 1.7, DAT uptake mod 0.77, CYP2C19 inh 61*, CYP2C9 inhib -10 and CYP2C9 act 1.1.
Cc1ccc(OCc2ccc(C(=O)Nc3c(C)nn(Cc4c(F)c(F)c(F)c(F)c4F)c3C)o2)c([N+](=O)[O-])c1 was read as CYP2C19 act 0.4, DAT uptake mod 0.076, CYP2C19 inh 57*, CYP2C9 inhib 57* and CYP2C9 act 0.4.
Cc1ccc(-c2cc(-c3nnc(SCC(=O)NCC(C)C)n3N)c3ccccc3n2)cc1 was read as CYP2C19 act 0.6, DAT uptake mod 1.6, CYP2C19 inh 39, CYP2C9 inhib 78* and CYP2C9 act 0.2.
For CCS(=O)(=O)NCc1ccc2[nH]c3c(c2c1)CCCC3 the results were CYP2C19 act 0.6, DAT uptake mod -1.4, CYP2C19 inh 38, CYP2C9 inhib 74* and CYP2C9 act 0.3.
`Cc1cc(C)n(CC(=O)N2c3ccccc3Sc3ccccc32)n1` gave CYP2C19 act 0.3, D1 mod 2.9, DAT uptake mod -0.091, CYP2C19 inh 67*, CYP2C9 inhib 38 and CYP2C9 act 0.6.
`COc1cccc(-c2ccc(-c3noc(-c4ccccc4F)n3)c(OC)n2)c1` gave CYP2C19 act 0.8, D1 mod 1.4, DAT uptake mod 0.02, CYP2C19 inh 17, CYP2C9 inhib 61* and CYP2C9 act 0.4.
`Cc1c(O)c(=O)ccn1C` gave DAT uptake mod -0.72.
COc1ccccc1NC(=O)C1CCCN(c2nc(C)cc(C)n2)C1 (stereo not given) was read as DAT uptake mod 0.19.
